Whole data set: some 68,000 sequences, median “fluorescence intensity (a.u.)” near 9,100, cut for the highest 2% near 16,000. This excerpt belongs to a sample that is enriched for the highest values.

Sequence of OsWRKY34 (Q0JBA9 entry or part of it): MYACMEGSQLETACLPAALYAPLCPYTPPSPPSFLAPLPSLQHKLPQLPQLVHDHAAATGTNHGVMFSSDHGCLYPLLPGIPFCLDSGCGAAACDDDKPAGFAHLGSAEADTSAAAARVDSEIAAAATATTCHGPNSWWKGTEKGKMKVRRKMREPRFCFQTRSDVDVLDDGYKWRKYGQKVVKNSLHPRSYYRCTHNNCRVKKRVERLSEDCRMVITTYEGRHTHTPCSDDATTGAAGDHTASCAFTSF

This assay addresses OsWRKY34 (Oryza sativa, UniProt Q0JBA9 1-250). Kind of assay: protein-binding microarray (RPBM); PBS, 2% BSA, 51.3 ng/ul salmon testes DNA, 50 uM zinc acetate, 200 nM TF, 25 C, 1 h; high values mean tight binding. Particulars: protein: recombinant; tags: N-terminal polyhistidine and DsRed monomer fusion (pET32a); label: CyDye5-dUTP incorporated in the synthesized complementary strand; 3' TTTTT single-stranded linker to array surface; dsDNA, one strand shown. A digest of the protocol: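 Transcription factors were each fused at the N-terminus to a polyhistidine tag plus DsRed and expressed in E. coli BL21-CodonPlus before Ni–NTA purification. Binding to a double-stranded custom Agilent array was carried out with 200 nM protein at 25 °C for 1 h in PBS, 2% BSA, salmon testes DNA and 50 µM zinc acetate. The binding signal is per-feature fluorescence intensity, in arbitrary units, on an Axon 4000B scanner.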
Consider “CCTTAGTCAGCCTCTGCTTCTGCTCCGTGCTCGCCGGCGCCGGAGTCACCTAGTGCAG”, for which the binding signal is 12600 fluorescence intensity (a.u.).

As for “TTCCGCGTCAACCACCACCGCGCCGGCGTGCGCCTCCGCGCGGAGTCACCTAGTGCAG”, the binding signal is 10300 fluorescence intensity (a.u.).

As for “TGTGGATGAGTGTGTGTGTGTGGAGATCAGTGGGAGACCACGGAGTCACCTAGTGCAG”, the binding signal is 8170 fluorescence intensity (a.u.).

On to “TTGTGGCAATGGCGGCGGTGGCGGTGGCGGTTGGGGTGGCCGGAGTCACCTAGTGCAG”, for which the binding signal was 11500 fluorescence intensity (a.u.).

Regarding “CTCATGTTTGACCATTCGTCTTATTTAAAAACTTTTGTGACGGAGTCACCTAGTGCAG”, the binding signal was 8180 fluorescence intensity (a.u.).

For the sequence “TGGTGACTGGGTAGGTGGTGGTGGTGGTGCGCGGCGGCGGCGGAGTCACCTAGTGCAG”, the binding signal was 8620 fluorescence intensity (a.u.).

On to “AGGAGGAGGAGGAGGAGGAGGAGGAGGCGGTGGGAGGGATCGGAGTCACCTAGTGCAG”, for which the binding signal is 14800 fluorescence intensity (a.u.).

Take “GGGGATCAGGAGGGATGGGGATTGGGGAGACGAGTGGATGCGGAGTCACCTAGTGCAG”: the binding signal was 8330 fluorescence intensity (a.u.).

As for “TTTTTGACTTTGACTTTTAATAGTAAAAAAATCAATTATGCGGAGTCACCTAGTGCAG”, the binding signal is 9900 fluorescence intensity (a.u.).

As for “AACATCTGCCTGCTCACTAAAATGATCTACCGGCTTTTTTCGGAGTCACCTAGTGCAG”, the binding signal was 8620 fluorescence intensity (a.u.).

Take “CCCTCCGTATTTTAATGTATGACGCCGTTGACTTTTTGACCGGAGTCACCTAGTGCAG”: the binding signal is 26800 fluorescence intensity (a.u.).

Take “GCGTTTTCGGCGGGGAACGCGGGGAGGCGGGTGGGGTTGACGGAGTCACCTAGTGCAG”: the binding signal was 21800 fluorescence intensity (a.u.).

Consider “TTTATAGATGGGGAAGGGGTGGCAACTAGAGACGCGACGGCGGAGTCACCTAGTGCAG”, for which the binding signal was 9070 fluorescence intensity (a.u.).

As for “GTGGTTATTCAATTTGTTGCTTGTTTTTGTTTCAAGTTGGCGGAGTCACCTAGTGCAG”, the binding signal is 10700 fluorescence intensity (a.u.).

As for “TTTGGTAAGATTTGAACGGTTGGTTGTATAGGTCATTGACCGGAGTCACCTAGTGCAG”, the binding signal was 16900 fluorescence intensity (a.u.).

Turning to “ATGCTCGATCACATGCTTAATTCTTAGCTTTGTCCTAGTTCGGAGTCACCTAGTGCAG”, the binding signal is 8230 fluorescence intensity (a.u.).

For “CCCTAAATATTTGACACCGTTGACTTTTTTAAATATGTTTCGGAGTCACCTAGTGCAG”, the binding signal was 39600 fluorescence intensity (a.u.).

Take “TGGGAGCTTTGCTTGGGGTGTGTGTGTGTTTGGGTGGTGCCGGAGTCACCTAGTGCAG”: the binding signal was 10900 fluorescence intensity (a.u.).

Regarding “TCCTGTGTTTTGCAATCCTCTGTTTTTACACTTGCATTCCCGGAGTCACCTAGTGCAG”, the binding signal was 10400 fluorescence intensity (a.u.).

Regarding “ACCTCTTCCTCGACGCCGCCGCCGACCACCACCCCGCCGGCGGAGTCACCTAGTGCAG”, the binding signal is 8670 fluorescence intensity (a.u.).

As to “CAATCCATCAAACATGCAGTCAAGGTGTATTATTCAGTATCGGAGTCACCTAGTGCAG”, the binding signal was 9880 fluorescence intensity (a.u.).

Regarding “GTGGGTGGTGGTTTTTTTTTCCTTTTTCCTGGTTACGACCCGGAGTCACCTAGTGCAG”, the binding signal is 23700 fluorescence intensity (a.u.).

On to “AATAGATGACATTGTTGACTTATTCTTACATGTTTGCCCACGGAGTCACCTAGTGCAG”, for which the binding signal was 9350 fluorescence intensity (a.u.).

As for “TATCATTATGTCCGAACGGTATACCTTCTTGTATCATTTCCGGAGTCACCTAGTGCAG”, the binding signal is 11200 fluorescence intensity (a.u.).

With “CTGCGGCGAGAGGTGGGAGGCGGGGCGGTTGTACGTGTGCCGGAGTCACCTAGTGCAG”, the binding signal is 11000 fluorescence intensity (a.u.).

In the case of “CAAGGTTTGTTTTCTTATCAGTTACTACTGCTTTTGTGGTCGGAGTCACCTAGTGCAG”, the binding signal was 11100 fluorescence intensity (a.u.).

For “TCGATTGGGGATTGGGGATTGGGGATCAGGAGGGATGGGGCGGAGTCACCTAGTGCAG”, the binding signal is 20900 fluorescence intensity (a.u.).

Regarding “TTTGGGGTTCAGCGGGCATTTGTTTTGATTGTTTCTTATTCGGAGTCACCTAGTGCAG”, the binding signal is 23400 fluorescence intensity (a.u.).

For the sequence “CTGGTTGGTAGGTACTTGCTTGATTAGATTGGGTTTGGTTCGGAGTCACCTAGTGCAG”, the binding signal was 11500 fluorescence intensity (a.u.).

With “CCTCAACCGTGACTCAGTTATTCAGTTCGACACCCAGCCGCGGAGTCACCTAGTGCAG”, the binding signal was 8070 fluorescence intensity (a.u.).

Take “AGGGAGAGTGTGGGTGCGTGGGGCATATGGTGGTGCGGTGCGGAGTCACCTAGTGCAG”: the binding signal is 9950 fluorescence intensity (a.u.).

On to “GCTGTCGTTGAATTTTTGTTTGTTTTCTTGGCGTGTTGCACGGAGTCACCTAGTGCAG”, for which the binding signal was 13300 fluorescence intensity (a.u.).

As to “TTCATATTTTCACCGTTTGGGTAGAGTGGTGGTGGGGTGTCGGAGTCACCTAGTGCAG”, the binding signal was 10400 fluorescence intensity (a.u.).

Take “ATATATATATATATATATATATATATATATATAGGGACAGCGGAGTCACCTAGTGCAG”: the binding signal was 9530 fluorescence intensity (a.u.).

Turning to “GTCCGCATCTCATCCTTCCGCAAGTCCGTATCTCATCCCTCGGAGTCACCTAGTGCAG”, the binding signal is 10400 fluorescence intensity (a.u.).

For the sequence “AGTATAACTTTTTTTTTGTCACTCTGTTATCTCACATCTGCGGAGTCACCTAGTGCAG”, the binding signal is 8760 fluorescence intensity (a.u.).

As to “GTGGGTTTCTAGCATCATAGGGGTATTGTAGTAACTTCCTCGGAGTCACCTAGTGCAG”, the binding signal is 17400 fluorescence intensity (a.u.).

Regarding “CGATCGATCGATCGCGCGCCTCCGCCTATAAATTCTTGCCCGGAGTCACCTAGTGCAG”, the binding signal is 8230 fluorescence intensity (a.u.).

Consider “CGTTCTGTCATTTGGGTTTTATGTTTGTTCTCTCTTGTTTCGGAGTCACCTAGTGCAG”, for which the binding signal was 12000 fluorescence intensity (a.u.).

Regarding “CCCACCATTTTATATTATAAGCTGTTTGACTTTTTCTTAACGGAGTCACCTAGTGCAG”, the binding signal is 13100 fluorescence intensity (a.u.).

On to “CTCCGTCCCATAATATAAGGGATTTTGACTTTTTACTTGCCGGAGTCACCTAGTGCAG”, for which the binding signal is 11200 fluorescence intensity (a.u.).

Turning to “AGGTGGTTGGTGAGGTTTGCTTTGCACGATCGAGTGAGGACGGAGTCACCTAGTGCAG”, the binding signal is 10500 fluorescence intensity (a.u.).

On to “AGGGAATTTCCCGTTCTTGCGCTCCTGGATTTCTTGCCCACGGAGTCACCTAGTGCAG”, for which the binding signal is 9560 fluorescence intensity (a.u.).

Source of the values: paper PMC7819943, “Rice protein-binding microarrays: a tool to detect cis-acting elements near promoter regions in rice”.
